Source: PubChem BioAssay (EPA / NIEHS)
Records with an inconclusive call do not appear. Calls of active or inactive are those of the source. The calls were made as follows: active = hit-call score of the fitted dose curve at least 0.9, where 1 is the maximum; inconclusive = response in the unintended direction; inactive = score below 0.9.

What was measured:
[1] = ATG_XTT_Cytotoxicity: Cytotoxicity Assessment in the Attagene TRANS-FACTORIAL HepG2 Assay (AID 2283584)
How it was run: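 HepG2 cells transiently transfected with GAL4-UAS multiple reporter units, dosed 24 h; cytotoxicity read by XTT as loss of signal versus DMSO baseline.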

[2] = TOX21_p53_BLA_p2_viability: Viability Assessment in the Tox21 HCT-116 p53 Agonism Beta-lactamase Assay, Phase 2 (AID 2283591);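 also: compound exposure lasted 16 h at 37 °C; actives lower the ATP signal meaning cytotoxicity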
How it was run: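 HCT116 p53-bla cells, 4000/well, dosed after 5 h plating (217-fold dilution of DMSO stocks) and incubated 16 h at 37C. Viability taken as cellular ATP by CellTiter-Glo luminescence after 30 min RT; signal loss marks cytotoxicity.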

[3] = molecular target: Cellular tumor antigen p53 (Homo sapiens) (UniProt P04637); experiment: TOX21_p53_BLA_p2_ratio: Tox21 HCT-116 p53 Agonism Beta-lactamase Assay, Ratio, Phase 2 (AID 2283592)
Cellular tumor antigen p53 (Homo sapiens), sequence (P04637 whole entry, looked up): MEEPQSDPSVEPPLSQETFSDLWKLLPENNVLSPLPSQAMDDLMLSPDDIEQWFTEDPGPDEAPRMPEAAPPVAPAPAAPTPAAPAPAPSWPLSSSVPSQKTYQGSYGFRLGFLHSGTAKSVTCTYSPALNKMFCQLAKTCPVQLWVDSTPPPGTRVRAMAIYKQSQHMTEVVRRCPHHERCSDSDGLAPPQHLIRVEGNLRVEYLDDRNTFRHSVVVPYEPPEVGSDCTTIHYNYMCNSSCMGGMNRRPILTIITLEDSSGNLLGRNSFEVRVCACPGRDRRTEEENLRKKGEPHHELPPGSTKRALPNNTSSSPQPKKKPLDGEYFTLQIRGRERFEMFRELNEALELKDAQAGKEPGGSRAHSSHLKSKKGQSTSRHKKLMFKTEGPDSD
How it was run: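 First, HCT116 reporter cells settle for 5 h at 37C. Next, DMSO compound solutions are pinned in (217-fold dilution) and left 16 h. Finally, CCF4-AM substrate is loaded 2 h at room temperature and the 460/530 nm ratio read.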

[4] = molecular target: Cellular tumor antigen p53 (Homo sapiens) (UniProt P04637); experiment: TOX21_p53_BLA_p3_ratio: Tox21 HCT-116 p53 Agonism Beta-lactamase Assay, Ratio, Phase 3 (AID 2283596)
How it was run: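 Cells were seeded at 4000/well, rested 5 h at 37C, then dosed with DMSO compound solutions (217-fold dilution) for 16 h. CCF4-AM substrate was loaded for 2 h at room temperature, and the 460/530 nm emission ratio was fitted for gain of signal versus DMSO.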

[5] = TOX21_p53_BLA_p4_viability: Viability Assessment in the Tox21 HCT-116 p53 Agonism Beta-lactamase Assay, Phase 4 (AID 2283597);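 also: hits lower the luminescence signal meaning cytotoxicity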
How it was run: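 4000 HCT116 cells per well; 5 h attachment; compounds from DMSO, 217-fold dilution; 16 h at 37C. Then CCF4-AM, 2 h RT, followed by CellTiter-Glo, 30 min RT, luminescence. Decrease = cytotoxicity.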

[6] = molecular target: Cellular tumor antigen p53 (Homo sapiens) (UniProt P04637); experiment: TOX21_p53_BLA_p5_ratio: Tox21 HCT-116 p53 Agonism Beta-lactamase Assay, Ratio, Phase 5 (AID 2283599)
How it was run: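 HCT-116 p53-bla cells (4000/well) plated 5 h, dosed with compound (217-fold DMSO dilution) for 16 h at 37 C; CCF4-AM substrate 2 h at room temperature. Activity is the 460/530 nm emission ratio (405 nm excitation), fitted in gain-of-signal direction versus DMSO.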

[7] = TOX21_p53_BLA_p3_viability: Viability Assessment in the Tox21 HCT-116 p53 Agonism Beta-lactamase Assay, Phase 3 (AID 2283593);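 also: cells exposed to compound for 16 h before reading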
How it was run: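 HCT116 cells, 4000/well, dosed 5 h after plating by pin transfer (217-fold dilution from DMSO stock) and incubated 16 h at 37C, 5% CO2. Viability read as ATP luminescence with CellTiter-Glo after 30 min at room temperature.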

CC(=O)CC(=O)N(C)C
outcome [1]: inactive | outcome [2]: inactive | outcome [3]: inactive | outcome [4]: inactive | outcome [5]: inactive | outcome [6]: inactive

CCCCC(CC)COCCO (configuration not stated)
outcome [1]: inactive | outcome [2]: inactive | outcome [3]: inactive | outcome [6]: inactive

C=C(C)CCCC(C)CCO (configuration not stated)
outcome [1]: inactive | outcome [2]: inactive | outcome [7]: inactive | outcome [5]: inactive | outcome [6]: inactive

[Na+]
outcome [1]: inactive | outcome [2]: inactive | outcome [3]: inactive | outcome [7]: inactive | outcome [5]: inactive | outcome [6]: inactive

CCCCCCCC1CCCC1=O (configuration not stated)
outcome [1]: inactive | outcome [2]: inactive | outcome [3]: inactive | outcome [5]: inactive | outcome [6]: inactive

CCCCOCCOCCOCCO
outcome [1]: inactive | outcome [2]: inactive | outcome [7]: inactive | outcome [4]: inactive | outcome [5]: inactive | outcome [6]: inactive

CCOC(=O)CC1(C)OCC(C)O1 (configuration not stated)
outcome [1]: inactive | outcome [2]: inactive | outcome [3]: inactive | outcome [7]: inactive | outcome [6]: inactive

CCCCCCCCCCCCCCCCCC(=O)OCCCCCCCCCCCCCC(C)C
outcome [1]: inactive | outcome [2]: inactive | outcome [3]: inactive | outcome [5]: inactive | outcome [6]: inactive

Nc1ccn([C@H]2CC[C@@H](CO)O2)c(=O)n1
outcome [1]: inactive | outcome [2]: inactive | outcome [3]: inactive | outcome [7]: inactive | outcome [5]: inactive | outcome [6]: inactive

CCOC(=O)C=Cc1ccccc1
outcome [1]: inactive | outcome [2]: inactive | outcome [3]: inactive | outcome [7]: inactive | outcome [6]: inactive

CC(=O)Nc1cc(S(=O)(=O)O)cc2cc(S(=O)(=O)O)c(N=Nc3ccccc3)c(O)c12
outcome [1]: inactive | outcome [2]: inactive | outcome [3]: inactive | outcome [4]: inactive | outcome [5]: inactive | outcome [6]: inactive

C=C(C)C(=O)OCCN(C)C
outcome [1]: inactive | outcome [2]: inactive | outcome [7]: inactive | outcome [5]: inactive

CC(C)CCOC(=O)CC(C)C
outcome [1]: inactive | outcome [2]: inactive | outcome [7]: inactive | outcome [4]: inactive | outcome [6]: inactive

CCCCCc1cccc(=O)o1
outcome [1]: inactive | outcome [2]: inactive | outcome [7]: inactive | outcome [4]: inactive | outcome [5]: inactive | outcome [6]: inactive

CCC(C)(C)C1CCC(OC)CC1 (configuration not stated)
outcome [1]: inactive | outcome [2]: inactive | outcome [3]: inactive | outcome [7]: inactive | outcome [5]: inactive | outcome [6]: inactive

CCCCCCOc1ccc(O)cc1
outcome [1]: inactive | AC50 [2]: 45.6 µM (active) | AC50 [3]: 34 µM (active) | outcome [7]: inactive | AC50 [5]: 65 µM (active) | AC50 [6]: 52.4 µM (active)

CCCCCCCOC(C)=O
outcome [1]: inactive | outcome [2]: inactive | outcome [7]: inactive | outcome [5]: inactive

CCCCCCOC(C)=O
outcome [1]: inactive | outcome [2]: inactive | outcome [3]: inactive | outcome [4]: inactive | AC50 [5]: 24.9 µM (active) | outcome [6]: inactive

CCCc1ccc(O)cc1
outcome [1]: inactive | outcome [2]: inactive | outcome [3]: inactive | outcome [7]: inactive | outcome [5]: inactive | outcome [6]: inactive

CCc1cccc(O)c1
outcome [1]: inactive | outcome [2]: inactive | outcome [3]: inactive | outcome [4]: inactive | outcome [5]: inactive | outcome [6]: inactive

[Cu+]
outcome [1]: inactive | outcome [2]: inactive | outcome [5]: inactive

O=C(O)C1=NN(c2ccc(S(=O)(=O)O)cc2)C(=O)C1
outcome [1]: inactive | outcome [2]: inactive | outcome [3]: inactive | outcome [4]: inactive | outcome [6]: inactive

CCCCCCC(C)O (configuration not stated)
outcome [1]: inactive | outcome [2]: inactive | outcome [3]: inactive | outcome [7]: inactive | outcome [5]: inactive | outcome [6]: inactive

CCOC(=O)COC(=O)c1ccccc1C(=O)OCC
outcome [1]: inactive | outcome [2]: inactive | outcome [5]: inactive | outcome [6]: inactive

O=c1cc(-c2ccc(O)cc2)oc2cc(O)cc(O)c12
outcome [1]: inactive | outcome [2]: inactive | outcome [3]: inactive | outcome [5]: inactive | outcome [6]: inactive

C=C/C(C)=C/C/C=C(\C)CCC=C(C)C
outcome [1]: inactive | outcome [2]: inactive | outcome [7]: inactive | outcome [4]: inactive

CC/C=C\C#N
outcome [1]: inactive | outcome [2]: inactive | outcome [3]: inactive | outcome [4]: inactive | outcome [5]: inactive | outcome [6]: inactive

CC(CCO)CC(C)(C)C (configuration not stated)
outcome [1]: inactive | outcome [2]: inactive | outcome [3]: inactive | outcome [5]: inactive | outcome [6]: inactive

Cc1cc(N)n(-c2ccccc2)n1
outcome [1]: inactive | outcome [2]: inactive | outcome [7]: inactive

CCCCCCCCCCCCCC(=O)OCC
outcome [1]: inactive | outcome [2]: inactive | outcome [3]: inactive | outcome [4]: inactive | outcome [5]: inactive | outcome [6]: inactive

NC(=O)c1cccnc1
outcome [1]: inactive | outcome [2]: inactive | outcome [3]: inactive | outcome [7]: inactive | outcome [5]: inactive | outcome [6]: inactive

S=c1[nH][nH]c(=S)s1
outcome [1]: inactive | outcome [2]: inactive | outcome [3]: inactive | outcome [5]: inactive | outcome [6]: inactive

C=CCOCC(O)CO (configuration not stated)
outcome [1]: inactive | outcome [2]: inactive | outcome [7]: inactive | outcome [4]: inactive | outcome [6]: inactive

Cc1cccc(O)c1
outcome [1]: inactive | outcome [2]: inactive | outcome [4]: inactive | outcome [5]: inactive | outcome [6]: inactive

CC(C)Cc1ccccc1
outcome [1]: inactive | outcome [3]: inactive | outcome [7]: inactive | outcome [5]: inactive | outcome [6]: inactive

CCCCCCCCCOS(=O)(=O)O
outcome [1]: inactive | outcome [3]: inactive | outcome [5]: inactive | outcome [6]: inactive

CCCc1ccc(N)cc1
outcome [1]: inactive | outcome [3]: inactive | outcome [4]: inactive | outcome [5]: inactive | outcome [6]: inactive

CC/C=C\CCOC(C)OCC (configuration not stated)
outcome [1]: inactive | outcome [3]: inactive | outcome [4]: inactive | outcome [6]: inactive

CC/C=C\CCOC(=O)C(C)C
outcome [1]: inactive | outcome [3]: inactive | outcome [7]: inactive | outcome [5]: inactive | outcome [6]: inactive

COc1ccc(C(C)=O)cc1
outcome [1]: inactive | outcome [3]: inactive | outcome [6]: inactive
